# Results reported in PubChem BioAssay AID2778 (National Center for Advancing Translational Sciences (NCATS), 2010).
# Records with an inconclusive call do not appear. Calls of active or inactive are those of the source. The call rests on the fitted dose curve; in most records, active means well fitted inhibition curve with a large enough effect; inconclusive means small, poorly fitted or top-dose-only effect, or effect the other way; inactive means flat fitted curve, though single readings scatter.
# Target: Menin (Homo sapiens) (UniProt O00255)
# Sequence (O00255 whole entry, looked up): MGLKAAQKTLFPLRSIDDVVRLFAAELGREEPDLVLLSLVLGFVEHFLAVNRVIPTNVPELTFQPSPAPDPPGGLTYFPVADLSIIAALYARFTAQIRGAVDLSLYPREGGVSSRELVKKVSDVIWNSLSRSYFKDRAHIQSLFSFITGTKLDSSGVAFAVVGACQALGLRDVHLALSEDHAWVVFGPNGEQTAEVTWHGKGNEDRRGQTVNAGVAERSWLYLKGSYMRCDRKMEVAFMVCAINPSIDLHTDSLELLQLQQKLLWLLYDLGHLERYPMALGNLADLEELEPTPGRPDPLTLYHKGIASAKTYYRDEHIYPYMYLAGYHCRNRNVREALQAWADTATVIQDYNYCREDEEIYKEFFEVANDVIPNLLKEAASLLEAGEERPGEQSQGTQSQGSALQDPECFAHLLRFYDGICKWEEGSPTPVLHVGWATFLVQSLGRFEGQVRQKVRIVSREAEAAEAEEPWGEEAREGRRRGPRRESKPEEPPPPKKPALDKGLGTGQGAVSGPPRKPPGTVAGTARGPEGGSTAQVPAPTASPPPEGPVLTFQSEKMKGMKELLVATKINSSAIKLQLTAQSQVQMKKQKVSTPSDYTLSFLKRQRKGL
# Experiment: Confirmation of Inhibitors Targeting the Menin-MLL Interaction in MLL Related Leukemias: Confirmation in an HTRF (commercial TR-FRET) Assay using His-tagged menin and biotin-labeled MLL peptide
# Settings: His-menin / biotin-MLL peptide binding; series mostly up to 126 µM; activity change, negative = inhibition: at the top concentration
# Method in brief: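 HTRF: His6-menin (200 nM) and biotin-MLL-w.t. peptide (80 nM) preincubated 15 min, then compounds 1 hr at ambient, before Eu-cryptate anti-His (3.5 nM) and streptavidin-XL665 (10 nM) for 1 h; 50 mM Tris-HCl pH 7.5, 50 mM NaCl, 1 mM DTT, BSA.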
# On the % scale 0 is the no-effect control and ±100 the full control effect; potency means the concentration at half of the fitted maximal effect.
Compound,"activity change, negative = inhibition",Potency
Cc1nc(N2CCN(C)CC2)c2c3c(sc2n1)CCCC3,0.279% (inactive),–
CCOC(=O)C1CCN(CC(O)COCc2ccccc2)CC1 (stereo not drawn),-0.832% [at 383 µM] (inactive),–
CC(=O)NC1C(=O)N(CCN2CCOCC2)c2ccc(F)cc21 (stereo not drawn),-3.85% (inactive),–
O=C(NC(=S)Nc1ccccc1)c1cc(-c2ccccc2)nc2ccccc12,-1.55% [at 383 µM] (inactive),–
O=C(CSc1nc(O)cc(=O)n1-c1ccccc1)c1ccc(Br)cc1,-24.8% (inactive),–
COc1ccc(N(C(=O)c2ccncc2)S(=O)(=O)c2ccc(Cl)cc2)cc1,8.53% (inactive),–
NC(=NCCCCCCN=C(N)/N=C(\N)Nc1ccc(Cl)cc1)/N=C(\N)Nc1ccc(Cl)cc1,–,282 µM (active)
Cc1ccccc1-c1n[nH]c(=S)n1C,6% (inactive),–
Cn1c(=O)n(C)c2cc3[nH]cnc3cc21,5.86% (inactive),–
NS(=O)(=O)c1ccc(NC(=O)c2ccc(-c3ccccc3)cc2)cc1,–,63.1 µM (active)
CCCCn1c(SCC(=O)NCc2ccc(OC)c(C(=O)O)c2)nc2cc(S(N)(=O)=O)ccc21,-4.84% [at 383 µM] (inactive),–
Oc1ccc2ccccc2c1N=Nc1nccs1,12.6% (inactive),–
O=C(NC(=S)Nc1nc(-c2ccc(Br)cc2)cs1)c1cccnc1,-24.2% (inactive),–
COc1cccc(OC)c1NC(=O)CN1CCN(C)CC1,-0.577% (inactive),–
O=C(C1=C(O)C(=O)N(CCN2CCOCC2)C1c1cccc(Br)c1)c1cccs1 (stereo not drawn),-7.5% [at 383 µM] (inactive),–
O=S(=O)(Nc1cccc(-c2cn3cccnc3n2)c1)c1ccccc1,-4.98% [at 383 µM] (inactive),–
Cc1ccc(NC(=O)C(C)N2C(=O)c3ccccc3C2=O)c(C)c1 (stereo not drawn),6.35% (inactive),–
O=[N+]([O-])CC(c1ccccc1)P(=O)(c1ccccc1)c1ccccc1 (stereo not drawn),0.121% (inactive),–
